Measurements: PubChem BioAssay
Active and inactive are the calls of the source.

Experiments:
[1] = tested on: Plasmodium falciparum Sir2 (PF13_0152, Sir2A); experiment: Plasmodium falciparum Sir2A binding compounds – biochemical, small-molecule microarray, 635 nm fluorescence, primary screen (AID 1098); conditions: fluorescence 635 nm, higher = more signal;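 note: score merges spot fluorescence intensity with its signal-to-noise ratio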
[2] = probe aDKK1 binding to arrayed compounds – biochemical, biotinylated probe, 635/667 nm fluorescence, primary screen (AID 1099); conditions: small-molecule microarray, higher = more signal;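 note: score merges 667nm spot fluorescence with signal to noise across triplicate slides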
[3] = probe aCHRDL2 binding to arrayed compounds – biochemical, biotinylated probe, 635/667 nm fluorescence, primary screen (AID 1100); conditions: small-molecule microarray, higher = more signal
[4] = change in splice reporter luminescence, either direction, cell-based, HEK293, spliceosome inhibition project, primary screen (AID 1101); conditions: HEK293 splicing luciferase reporter, 24 h, higher = more signal, called active from +8 up or from −8 down;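 note: HEK293 cells carrying a splicing-competent luciferase reporter gene; test concentration not given here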
[5] = molecular target: Fibroblast growth factor 10 (Homo sapiens) (UniProt O15520); experiment: compounds binding fibroblast growth factor 10 – biochemical, small-molecule microarray, 635 nm fluorescence, primary screen (AID 1102); conditions: FGF10 binding, fluorescence 635 nm, higher = more signal
Sequence of Fibroblast growth factor 10 (Homo sapiens) (O15520 whole entry, looked up): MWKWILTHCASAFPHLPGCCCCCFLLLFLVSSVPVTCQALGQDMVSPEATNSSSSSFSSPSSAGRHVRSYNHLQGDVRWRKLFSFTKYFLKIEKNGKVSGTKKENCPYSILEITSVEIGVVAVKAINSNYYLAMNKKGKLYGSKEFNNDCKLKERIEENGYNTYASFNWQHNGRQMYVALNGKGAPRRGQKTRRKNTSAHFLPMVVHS

[6] = tested on: glycogen synthase kinase-3 (GSK3A per assay name; protocol says GSK3B); experiment: compounds binding glycogen synthase kinase-3 – biochemical, small-molecule microarray, 635 nm fluorescence, GSK3A, primary screen (AID 1103); conditions: fluorescence 635 nm, higher = more signal; note: the record names both GSK3A and GSK3B
[7] = molecular target: Epidermal growth factor receptor (Homo sapiens) (UniProt P00533); experiment: compounds binding epidermal growth factor receptor – biochemical, small-molecule microarray, 635 nm fluorescence, primary screen (AID 1104); conditions: EGFR binding, higher = more signal;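 note: score merges 667 nm emission intensity with spot signal to noise over triplicate slides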
Sequence of Epidermal growth factor receptor (Homo sapiens) (P00533 whole entry, looked up): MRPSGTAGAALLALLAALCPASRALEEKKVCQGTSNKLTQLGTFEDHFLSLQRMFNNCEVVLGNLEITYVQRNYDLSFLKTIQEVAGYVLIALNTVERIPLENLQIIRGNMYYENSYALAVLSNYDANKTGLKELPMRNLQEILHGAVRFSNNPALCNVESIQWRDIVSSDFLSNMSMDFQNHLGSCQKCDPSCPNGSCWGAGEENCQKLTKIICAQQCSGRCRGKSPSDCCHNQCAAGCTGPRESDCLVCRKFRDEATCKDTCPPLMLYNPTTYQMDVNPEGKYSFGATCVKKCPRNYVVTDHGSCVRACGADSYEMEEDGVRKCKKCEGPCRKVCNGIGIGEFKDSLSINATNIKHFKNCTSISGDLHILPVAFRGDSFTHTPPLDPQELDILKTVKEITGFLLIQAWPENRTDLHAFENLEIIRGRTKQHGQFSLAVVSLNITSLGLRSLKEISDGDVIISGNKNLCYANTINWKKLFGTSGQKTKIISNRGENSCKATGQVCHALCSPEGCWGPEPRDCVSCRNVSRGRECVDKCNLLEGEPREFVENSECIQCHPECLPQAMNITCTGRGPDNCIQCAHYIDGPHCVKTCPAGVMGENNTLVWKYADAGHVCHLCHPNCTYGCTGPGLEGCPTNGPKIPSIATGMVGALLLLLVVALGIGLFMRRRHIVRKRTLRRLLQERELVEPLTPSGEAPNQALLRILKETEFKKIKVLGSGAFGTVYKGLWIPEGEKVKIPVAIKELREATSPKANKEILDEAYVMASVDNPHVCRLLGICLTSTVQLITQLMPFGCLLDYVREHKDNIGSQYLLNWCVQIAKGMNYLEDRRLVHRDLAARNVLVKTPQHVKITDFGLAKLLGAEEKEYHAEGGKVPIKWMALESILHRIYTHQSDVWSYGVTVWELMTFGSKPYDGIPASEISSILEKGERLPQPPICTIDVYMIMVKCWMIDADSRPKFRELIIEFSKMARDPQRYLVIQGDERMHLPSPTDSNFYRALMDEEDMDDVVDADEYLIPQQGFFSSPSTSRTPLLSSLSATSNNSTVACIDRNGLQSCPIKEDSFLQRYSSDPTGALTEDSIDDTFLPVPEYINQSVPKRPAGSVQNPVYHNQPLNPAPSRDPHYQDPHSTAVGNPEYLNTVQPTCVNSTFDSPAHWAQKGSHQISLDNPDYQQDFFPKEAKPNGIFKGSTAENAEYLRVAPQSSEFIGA

[8] = molecular target: Follistatin-related protein 3 (Homo sapiens) (UniProt O95633); experiment: compounds binding follistatin-related protein 3 – biochemical, small-molecule microarray, 635 nm fluorescence, primary screen (AID 1105); conditions: FSTL3 binding, higher = more signal;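 note: score merges emission near 667 nm and signal to noise per printed spot across three slides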
Sequence of Follistatin-related protein 3 (Homo sapiens) (O95633 whole entry, looked up): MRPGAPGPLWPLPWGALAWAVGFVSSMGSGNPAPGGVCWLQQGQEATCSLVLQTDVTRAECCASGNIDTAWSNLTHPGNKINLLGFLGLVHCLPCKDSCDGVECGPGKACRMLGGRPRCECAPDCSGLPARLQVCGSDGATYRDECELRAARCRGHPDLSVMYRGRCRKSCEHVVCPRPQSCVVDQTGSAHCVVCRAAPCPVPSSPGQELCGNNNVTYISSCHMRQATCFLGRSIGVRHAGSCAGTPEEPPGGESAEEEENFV

[9] = molecular target: Dickkopf-related protein 1 (Homo sapiens) (UniProt O94907); experiment: small molecules binding DKK1 protein – biochemical, small-molecule microarray, 635 nm fluorescence scan, primary screen (AID 1106); conditions: higher = more signal;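 note: score merges emission near 667 nm with signal to noise over three replicate slides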
Sequence of Dickkopf-related protein 1 (Homo sapiens) (O94907 whole entry, looked up): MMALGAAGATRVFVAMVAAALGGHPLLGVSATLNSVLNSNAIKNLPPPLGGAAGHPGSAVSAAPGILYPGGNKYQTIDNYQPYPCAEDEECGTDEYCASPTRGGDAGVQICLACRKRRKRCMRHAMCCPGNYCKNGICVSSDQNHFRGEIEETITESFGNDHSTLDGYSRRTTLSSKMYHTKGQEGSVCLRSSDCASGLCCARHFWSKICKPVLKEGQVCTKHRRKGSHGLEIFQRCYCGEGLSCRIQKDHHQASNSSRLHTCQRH

[10] = tested on: Inhibin beta A chain (activin A); experiment: small molecules binding activin A – biochemical, small-molecule microarray, 635 nm fluorescence scan, primary screen (AID 1107); conditions: INHBA, higher = more signal;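 note: mouse activin A protein probed at 4.33 µg/mL on printed slides; score merges bound-protein fluorescence near 667 nm with spot signal-to-noise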
[11] = tested on: Human papillomavirus type 1a protein E7 (residues 44-93); experiment: small molecules binding HPV E7 44-93 – biochemical, small-molecule microarray, residues 44-93, 635 nm fluorescence, primary screen (AID 1108); conditions: fluorescence 635 nm, higher = more signal;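 note: E7 fragment applied at 1 µg/mL in TBST for 1 h at 4 C; score combines spot fluorescence with its signal to noise ratio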
[12] = hepatitis C replication reporter changes, two-sided – Huh7 cells, luciferase reporter, HCV replication inhibitor project, primary screen (AID 1109); conditions: Huh7 HCV replicon luciferase reporter, 48 h; higher = more signal;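 note: huh7 hepatoma cells harbouring a luciferase neomycin HCV replicon reporter; luciferase luminescence as measure of HCV replicon replication; test concentration not given here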
[13] = molecular target: Left-right determination factor 2 (Homo sapiens) (UniProt O00292); experiment: small molecules binding LEFTY2 protein – biochemical, small-molecule microarray, 635 nm fluorescence scan, primary screen (AID 1110); conditions: higher = more signal
Sequence of Left-right determination factor 2 (Homo sapiens) (O00292 whole entry, looked up): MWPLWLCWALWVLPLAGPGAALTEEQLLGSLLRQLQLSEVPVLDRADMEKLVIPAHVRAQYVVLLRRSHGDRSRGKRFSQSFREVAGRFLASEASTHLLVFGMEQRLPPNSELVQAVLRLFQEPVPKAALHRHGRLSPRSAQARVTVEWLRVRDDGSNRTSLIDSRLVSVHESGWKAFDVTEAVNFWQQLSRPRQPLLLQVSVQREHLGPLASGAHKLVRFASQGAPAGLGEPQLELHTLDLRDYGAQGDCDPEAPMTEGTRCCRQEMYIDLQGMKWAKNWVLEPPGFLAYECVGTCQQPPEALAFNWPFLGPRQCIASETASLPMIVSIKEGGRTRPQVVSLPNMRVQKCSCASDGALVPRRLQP

[14] = molecular target: Calmodulin-1 (Homo sapiens) (UniProt P0DP23); experiment: small molecules binding calmodulin-1 with EGTA – biochemical, small-molecule microarray, Cy5-labelled CALM1, profiling panel (AID 1111); conditions: Cy5-CALM1 binding fluorescence, higher = more signal;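 note: labelled calmodulin applied in Tris saline Tween buffer holding calcium plus EGTA and DTT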
[15] = molecular target: Calmodulin-1 (Homo sapiens) (UniProt P0DP23); experiment: small molecules binding Ca-loaded calmodulin-1 – biochemical, small-molecule microarray, Cy5-labelled CALM1, plus calcium, artefact control for SMM control-protein annotation, profiling panel (AID 1112); conditions: Cy5-CALM1 binding fluorescence, higher = more signal;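 note: score merges spot fluorescence with signal to noise from triplicate slides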
[16] = probe aWnt5a binding to arrayed compounds – biochemical, biotinylated probe, 635/667 nm fluorescence, primary screen (AID 1113); conditions: small-molecule microarray, higher = more signal;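 note: score merges 667 nm fluorescence intensity with signal-to-noise per printed feature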
[17] = probe aShh binding to arrayed compounds – biochemical, biotinylated probe, 635/667 nm fluorescence, primary screen (AID 1114); conditions: small-molecule microarray, higher = more signal;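 note: probe is biotin-labelled aShh protein from a stem cell growth factor screen; measures binding of labelled protein to compounds printed on the slide; score merges feature fluorescence at 667 nm with signal-to-noise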
[18] = probe aNog binding to arrayed compounds – biochemical, biotinylated probe, 635/667 nm fluorescence, primary screen (AID 1115); conditions: small-molecule microarray, higher = more signal;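 note: probe is biotinylated aNog protein used at 0.15 µg/mL for 1 h at 4 C; z-score combines 667 nm fluorescence of each spot with its signal to noise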
[19] = molecular target: Torsin-1A-interacting protein 1 (Homo sapiens) (UniProt Q5JTV8); experiment: compound microarray binding of lysate hLAP1 – cell lysate, small-molecule microarray, COS7 lysate, 635/667 nm fluorescence, primary screen (AID 1116); conditions: 635 nm fluorescence, higher = more signal
Sequence of Torsin-1A-interacting protein 1 (Homo sapiens) (Q5JTV8 whole entry, looked up): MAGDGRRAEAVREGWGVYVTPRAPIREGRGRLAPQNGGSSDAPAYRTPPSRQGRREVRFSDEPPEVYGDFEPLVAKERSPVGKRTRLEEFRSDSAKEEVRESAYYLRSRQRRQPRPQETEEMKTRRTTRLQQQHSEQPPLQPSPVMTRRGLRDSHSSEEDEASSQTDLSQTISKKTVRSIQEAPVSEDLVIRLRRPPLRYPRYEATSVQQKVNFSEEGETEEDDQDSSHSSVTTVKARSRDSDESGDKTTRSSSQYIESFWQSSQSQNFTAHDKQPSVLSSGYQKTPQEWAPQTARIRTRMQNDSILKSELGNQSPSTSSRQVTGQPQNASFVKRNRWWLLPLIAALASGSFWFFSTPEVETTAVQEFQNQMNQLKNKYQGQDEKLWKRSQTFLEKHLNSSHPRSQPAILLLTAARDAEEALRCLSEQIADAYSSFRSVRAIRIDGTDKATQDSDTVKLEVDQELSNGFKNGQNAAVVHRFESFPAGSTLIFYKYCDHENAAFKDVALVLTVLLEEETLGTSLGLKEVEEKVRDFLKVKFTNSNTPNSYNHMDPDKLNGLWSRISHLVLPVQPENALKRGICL

[20] = molecular target: Alpha-bungarotoxin (Bungarus multicinctus) (UniProt P60615); experiment: compounds binding labelled alpha-BTX control protein – biochemical, small-molecule microarray, Alexa647 label, 635/667 nm fluorescence, artefact control for SMM control protein annotation, profiling panel (AID 1117); conditions: alpha-BTX-A647 binding fluorescence, higher = more signal
Sequence of Alpha-bungarotoxin (Bungarus multicinctus) (P60615 whole entry, looked up): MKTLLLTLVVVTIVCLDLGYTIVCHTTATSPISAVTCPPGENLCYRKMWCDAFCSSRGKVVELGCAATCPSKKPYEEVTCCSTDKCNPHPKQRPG

Row | SMILES | composite z-score [1] | composite z-score [2] | composite z-score [3] | z-score [4] | composite z-score [5] | composite z-score [6] | composite z-score [7] | composite z-score [8] | composite z-score [9] | composite z-score [10] | composite z-score [11] | z-score [12] | composite z-score [13] | composite z-score [14] | composite z-score [15] | composite z-score [16] | composite z-score [17] | composite z-score [18] | composite z-score [19] | composite z-score [20]
1 | CCCCC(=C=CC[C@H](O)c1ccc(OCCO)cc1)C[C@H](O)c1cc(Cl)cc(Cl)c1O | 1.06 | -0.0865 | 0.218 | -0.321 (inactive) | 1.35 | 0.11 | -0.0609 | 0.17 | 0.193 | 0.813 | 0.584 | -1.63 | 0.0916 | 0.0258 | -0.0211 | -0.198 | -0.153 | 0.452 | 0.849 | 0.779
2 | [N-]=[N+]=NCc1ccccc1[C@@H]1OC(c2ccc(OCCCO)cc2)=N[C@]1(Cc1ccccc1N=[N+]=[N-])C(=O)N1CCCCC1 | 0.785 | 0.561 | 0.321 | 0.327 (inactive) | 0.548 | 0.363 | 0.435 | 0.491 | -0.221 | 1.29 | 1.41 | -2.12 | 0.0538 | 1.93 | 1.26 | -0.248 | -0.023 | -0.538 | 0.482 | 0.671
3 | COC(=O)C1=CC(CCCO)=CC(C)N(Cc2cccc(OC(F)(F)F)c2)C=C1C(=O)OC (stereo not given) | 0.325 | 0.116 | 0.259 | -0.488 (inactive) | 0.278 | -0.606 | -0.94 | 0.0535 | -0.695 | 0.383 | 1.35 | -0.307 | -0.708 | 1.02 | 1.15 | -0.0643 | 0.0929 | 0.716 | 0.595 | 0.498
4 | CN(C)CCCNC(=O)[C@@H]1c2ccccc2C(=O)N(C2CCCCC2)[C@H]1c1ccc(CO)cc1 | 1.37 | 0.229 | 0.11 | 1.39 (inactive) | 1.43 | 1.32 | 0.758 | 1.53 | 1.15 | 0.106 | 1.44 | -2.43 | 1.17 | 1.41 | -0.179 | -0.0459 | 0.191 | -0.312 | 0.87 | 0.233
5 | C#C[C@@H](CC)O[Si](C#CCCCC#N)(C(C)C)C(C)C | 0.329 | 0.155 | -0.0862 | -0.196 (inactive) | -0.232 | -0.021 | -0.405 | -0.669 | -0.277 | 0.573 | 0.294 | -0.923 | 0.0737 | -0.442 | -0.104 | -0.139 | 0.0483 | -0.121 | 0.372 | -0.275
6 | CC(C)C[C@@H]1NC(=O)[C@@]23C(=O)N[C@@H](Cc4ccccc4)C2[C@H](C)[C@@]2(C)O[C@H]2C3/C=C/C/C=C\CNC(=O)[C@@H](C)NC1=O (stereo not given in full) | 1.72 | -0.416 | -0.601 | -1.34 (inactive) | -0.052 | -0.608 | 0.401 | 0.331 | 0.431 | 1.27 | -0.702 | 0.0935 | 0.58 | -0.463 | -1.19 | -0.228 | 0.0899 | -0.636 | -0.212 | -0.116
7 | COCCOC(=O)N1C(=O)[C@@]2(c3ccccc31)[C@H](c1ccc(OCCO)cc1)N1[C@H](c3ccccc3)[C@H](c3ccccc3)OC(=O)[C@H]1[C@@H]2C(=O)N1CCCCCCC1 | 2.35 | 3.24 | 1.9 | -1.59 (inactive) | 1.76 | 1.46 | 2.03 | 1.76 | 2.62 | 1.89 | 1.52 | -1.56 | 1.83 | 3.21 | 1.79 | 1.61 | 3.26 | 3.73 | 5.85 | 5.03
8 | Cc1ccc(S[C@]2(C(=O)NC(C)C)CC(=O)N(Cc3ccccc3Cl)[C@@H]2c2ccc(CO)cc2)cc1 | 1.23 | 0.17 | 0.865 | -0.864 (inactive) | -0.465 | -0.628 | -1.04 | -1.2 | -1.47 | -0.318 | 0.949 | -1.81 | -1.76 | -0.142 | 0.214 | -0.154 | -0.0035 | -0.429 | 0.98 | 1.07
9 | CO[C@H]1O[C@H](CO)[C@@H](OC(=O)CCc2ccccc2)[C@H](OC(=O)c2cc3ccccc3[nH]2)[C@H]1OC(=O)c1cc2ccccc2[nH]1 | 0.757 | -0.118 | -0.0052 | -0.766 (inactive) | 1.27 | 0.828 | 0.543 | 0.847 | 0.777 | -0.108 | 1.34 | -3.2 | 0.817 | 1.65 | 0.193 | 0.055 | -0.138 | 0.248 | 1.21 | 0.889
10 | [N-]=[N+]=Nc1ccccc1C[C@@]1(C(=O)O)N=C(c2ccc(OCCCO)cc2)O[C@@H]1c1ccccc1N=[N+]=[N-] | 1.46 | 1.16 | 1.32 | -0.469 (inactive) | 0.285 | 1.11 | -0.383 | 0.626 | -0.435 | 1.29 | 1.26 | -1.26 | 0.0656 | 2.45 | 1.12 | -0.034 | 0.108 | 1.27 | 1.79 | 1.32
11 | COc1ccc([Si](C)(C)[C@@H]2[C@@H](CC(=O)N3Cc4ccccc4C[C@H]3CO)O[C@]3(C(=O)N(Cc4ccc(N5CCC5=O)cc4)c4ccccc43)[C@H]2C)cc1 | 1.16 | -0.259 | -0.1 | -1.12 (inactive) | 0.46 | 0.852 | 0.744 | 1.06 | 0.644 | 0.331 | 1.02 | -3.58 | 0.759 | 1.04 | -0.0245 | -0.124 | -0.16 | -0.388 | 1.24 | 0.963
